Screens from PubChem.
Only a selection was taken, and hits are over-represented in it overall.
TDP1 cell noCPT: qHTS for Inhibitors of human tyrosyl-DNA phosphodiesterase 1 (TDP1): qHTS in cells in absence of CPT; DT40 Tdp1-/- hTDP1 cells, no CPT, ATP luminescence, 48 h; Potency, µM (highest dose often 46.2 µM), most hits filed as inhibitors; 420,000 compounds, 15% hits; further: nearly all actives have a fitted effect of over 55% in size
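Seeded 400 DT40-hTDP1 cells/well (vehicle DMSO, no 20 nM CPT); pinned compounds; ≥48 hr at 37 °C; CellTiter-Glo luminescence as viability measure.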
TDP1 cell CPT: DT40-hTDP1 cell growth loss with CPT | chicken DT40 Tdp1-/-;hTDP1 cells + 20 nM CPT, ATP luminescence, 48 h | Potency, µM (highest dose often 46.2 µM), actives largely listed as inhibitors | 420,000 compounds, 12% hits; further: nearly all actives have a fitted effect of over 55% in size
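Cell growth measured by CellTiter-Glo luminescence after a minimum 48 h, 37 C compound exposure with 20 nM CPT in Tdp1-knockout DT40 cells stably expressing hTDP1, seeded 400/well; qHTS titration format.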
HT1080-NT tox: kills 2HG-producing HT-1080-NT fibrosarcoma cells; HT-1080-NT fibrosarcoma viability, CellTiter-Glo ATP luminescence, 48 h; Potency, µM (top dose mostly 46.1 µM), most hits filed as cytotoxic; 360,000 compounds, 1.6% hits; AID 686970;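 further: NT is the 2HG producing partner of a matched IDH1 knockdown line; nearly all actives have a fitted effect of over 55% in size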
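750 cells/well, RPMI + 5% FBS; 2 h settle, compound pin-transfer, 48 h at 37 degrees C. CellTiter-Glo 10 min RT, luminescence. Normalized to DMSO and media-only wells.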
ALOX12 inh: inhibitors of human 12S-lipoxygenase ALOX12. P18054. purified 12hLO, xylenol orange hydroperoxide absorbance. Potency, µM (top dose mostly 108 µM), hits mostly inhibitors. 580,000 compounds, 1.1% hits. AID 1671190
Target sequence (P18054 whole entry, looked up): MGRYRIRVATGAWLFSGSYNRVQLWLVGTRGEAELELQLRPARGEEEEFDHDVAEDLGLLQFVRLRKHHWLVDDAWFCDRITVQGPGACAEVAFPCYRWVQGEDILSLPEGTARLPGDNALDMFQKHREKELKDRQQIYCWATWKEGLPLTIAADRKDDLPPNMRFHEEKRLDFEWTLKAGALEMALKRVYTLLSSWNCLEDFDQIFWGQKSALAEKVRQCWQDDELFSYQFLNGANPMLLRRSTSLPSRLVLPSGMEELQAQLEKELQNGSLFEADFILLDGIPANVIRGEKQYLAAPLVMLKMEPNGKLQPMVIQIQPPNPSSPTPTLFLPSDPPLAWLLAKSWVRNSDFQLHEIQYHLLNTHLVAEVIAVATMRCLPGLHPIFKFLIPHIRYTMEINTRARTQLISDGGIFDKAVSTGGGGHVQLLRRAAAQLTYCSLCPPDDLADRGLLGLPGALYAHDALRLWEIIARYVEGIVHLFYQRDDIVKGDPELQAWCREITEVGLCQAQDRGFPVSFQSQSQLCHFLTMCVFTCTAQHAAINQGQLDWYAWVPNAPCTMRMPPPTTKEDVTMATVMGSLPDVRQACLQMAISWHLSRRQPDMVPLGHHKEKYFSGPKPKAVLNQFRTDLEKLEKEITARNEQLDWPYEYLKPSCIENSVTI
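Purified human 12hLO at 150 nM in 25 mM Hepes, 0.01% Triton X-100, pH 7.0, preincubated 15 min at room temperature with compound. Reaction started with 40 uM arachidonic acid, 30 min at room temperature. Hydroperoxide measured by Fe-xylenol orange, 573/405 nm absorbance ratio.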
HT1080 IDH1KD tx: toxicity to HT-1080 IDH1 knockdown cells (counter line). 360,000 compounds, 2% hits. AID 686971. HT-1080 IDH1 knockdown viability, ATP luminescence, 48 h. Potency, µM (highest dose often 46.1 µM), usual class: cytotoxic
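IDH1KD HT-1080 cells, 750/well, RPMI + 5% FBS; compound pinned after 2 h settling; 48 h, 37 °C; CellTiter-Glo luminescence; % activity normalised to DMSO and no-cell wells; curves fitted, classed by r2 and efficacy.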
IL-1B inflam inh: inhibitors of inflammasome signaling (IL-1 beta secretion); THP-1 LPS/ATP IL-1B secretion, AlphaLISA, 16 h; stronger effect = lower value; activity change, % at 57.5 µM; 360,000 compounds, 4.7% hits; AID 743279; in the data active means activity change below about -50%; inconclusive means mostly about -30% to -49%
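THP-1 cells pretreated 1 hr with compounds (up to 57.5 uM final), then stimulated with LPS (250 ng/mL final) plus ATP (1.25 mM final); secreted IL-1B measured by AlphaLISA after 16 hr, decreased signal indicating inhibition.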
Large screens that a line does not name were inactive. Unless noted, the call rests on the fitted dose curve; in most records, active means well fitted curve in the direction sought with a large enough effect; inconclusive means small, poorly fitted or top-dose-only effect, or another doubt; inactive means no such curve, though single readings can be large; an effect the other way counts as inactive or inconclusive.

N#CC(C#N)=NNc1ccc(S(=O)(=O)N2CCCC2)cc1	TDP1 cell noCPT 16µM, TDP1 cell CPT inconclusive
Cc1ccc(-n2c(=O)[nH]c3ccccc3c2=O)cc1[N+](=O)[O-]	TDP1 cell CPT inconclusive (no result: ALOX12 inh)
O=c1[nH]c(=S)n(Cc2ccc(F)cc2)c(O)c1/C=N/N1CCCCCC1	TDP1 cell noCPT inconclusive, ALOX12 inh 35.5µM
COc1nc2ccccc2nc1N1CC1	TDP1 cell noCPT 1.64µM, TDP1 cell CPT 0.92µM, ALOX12 inh inconclusive
O=c1[nH]c(=O)n(Cc2ccc(F)cc2)c(O)c1/C=N/Nc1ccccc1	HT1080-NT tox 2.31µM, ALOX12 inh inconclusive, HT1080 IDH1KD tx 2.31µM
COc1ccc(CNC(=O)CSCc2cnn(-c3ccccc3)c2-n2cccc2)cc1OC	TDP1 cell noCPT 13µM, TDP1 cell CPT 14.6µM (no result: HT1080-NT tox, HT1080 IDH1KD tx, IL-1B inflam inh)
Oc1cc(O)c2c(c1)OC(c1cc(O)c(O)c(O)c1)C(O)C2 (stereo not drawn)	TDP1 cell noCPT inconclusive, TDP1 cell CPT 3.26µM (no result: HT1080-NT tox, ALOX12 inh, HT1080 IDH1KD tx, IL-1B inflam inh)
CSc1nn(-c2ccc(C(=O)OCC(=O)NC(=O)NC(C)C)cc2)c(=S)s1	TDP1 cell noCPT inconclusive
CN1C2CCC1/C(=C/c1ccccn1)C(=O)/C2=C\c1ccccn1	TDP1 cell noCPT 0.651µM, TDP1 cell CPT 0.517µM, HT1080-NT tox 1.16µM, HT1080 IDH1KD tx 0.82µM, IL-1B inflam inh -100.8
CCOC1=C2[C@@H](CN(S(=O)(=O)c3ccccc3C)[C@H]2c2ccc(Cl)cc2)[C@H]2C(=O)NC(=O)[C@H]2C1	TDP1 cell noCPT inconclusive, TDP1 cell CPT inconclusive
COc1ccc(CCNC(=O)CCn2c(=O)c3ccccc3n(Cc3ccc(Cl)cc3)c2=O)cc1OC	TDP1 cell noCPT 6.5µM, TDP1 cell CPT 18µM (no result: HT1080-NT tox, HT1080 IDH1KD tx, IL-1B inflam inh)
COc1ccc(-c2csc(Nc3ccc(S(N)(=O)=O)cc3)n2)cc1	TDP1 cell noCPT inconclusive, TDP1 cell CPT inconclusive, HT1080-NT tox inconclusive, HT1080 IDH1KD tx 17.8µM, IL-1B inflam inh inconclusive
CN(Cc1ccccc1)Cc1cn(C[C@H]2CC3CCN2C[C@@H]3C(=O)NCc2ccc(F)cc2)nn1 (stereo partly drawn)	none (no result: TDP1 cell noCPT, TDP1 cell CPT, HT1080-NT tox, HT1080 IDH1KD tx, IL-1B inflam inh)
c1ccc(-c2[nH]c(-c3ccccc3)[n+](CC3CO3)c2-c2ccccc2)cc1 (stereo not drawn)	TDP1 cell noCPT 10.3µM, TDP1 cell CPT 5.8µM, IL-1B inflam inh -56.3
O=[N+]([O-])c1cc(Cl)c(O)c(-[n+]2c(-c3ccccc3)cc(-c3ccccc3)cc2-c2ccccc2)c1	TDP1 cell noCPT 8.2µM, TDP1 cell CPT 13µM, HT1080-NT tox inconclusive, HT1080 IDH1KD tx inconclusive
Cc1ccnn1CC(=O)N1C[C@@H](c2ccc3c(c2)OCO3)[C@@H]2[C@H]1C1CCN2CC1	none (no result: TDP1 cell noCPT, TDP1 cell CPT, HT1080-NT tox, HT1080 IDH1KD tx, IL-1B inflam inh)
O=c1oc2ccccc2c(O)c1[C@H]1c2ccc(O)cc2Oc2c1c(=O)oc1ccccc21	TDP1 cell noCPT 23µM, TDP1 cell CPT inconclusive, HT1080-NT tox inconclusive, ALOX12 inh inconclusive, IL-1B inflam inh -92
O=S(=O)(NCC(c1cccnc1)N1CCN(c2ccc(F)cc2)CC1)c1ccccc1 (stereo not drawn)	TDP1 cell noCPT 21µM, TDP1 cell CPT 12µM
CCOc1cc2[nH]c(=S)n(CCCC(=O)N3CCC4(CC3)OCCO4)c(=O)c2cc1OCC	none
COc1ccc(CNC(=O)CCC(=O)N2C[C@H]3C[C@H](C2)c2cccc(=O)n2C3)cc1OC	none
COc1ccc(-c2noc(=O)n2Cc2cc(C)ccc2C)cc1	TDP1 cell noCPT 23µM, TDP1 cell CPT inconclusive, HT1080-NT tox inconclusive, HT1080 IDH1KD tx inconclusive
CCC(CC)c1cc([C@H]2CN3CC[C@H]2C[C@@H]3CNC(=O)c2cccs2)nc(-c2ccncc2)n1	none (no result: TDP1 cell noCPT, TDP1 cell CPT, HT1080-NT tox, HT1080 IDH1KD tx, IL-1B inflam inh)
Cc1ccc([C@H]2CN(C(=O)CN3C(=O)CNC3=O)[C@@H]3C4CCN(CC4)[C@H]23)cc1	none (no result: TDP1 cell noCPT, TDP1 cell CPT, HT1080-NT tox, HT1080 IDH1KD tx, IL-1B inflam inh)
CCN(CC)C(=O)c1ccc(NC(=O)c2cc(S(=O)(=O)N3CCCCCC3)ccc2OC)cc1	TDP1 cell noCPT inconclusive
Cc1ccccc1-n1c(O)c(C=Nc2ccc(N(C)C)cc2)c(=O)[nH]c1=O	TDP1 cell noCPT 18µM, TDP1 cell CPT 23µM
COc1cccc(CN2CC=C(c3ccc(F)cc3)CC2)c1	none
CCCc1nn(C)c2c1C(c1ccncc1)C(C#N)=C(N)O2 (stereo not drawn)	TDP1 cell noCPT 29.1µM, TDP1 cell CPT inconclusive
COc1ccc(-n2nc(C)c3c2NC(=O)CSC3c2cccc(O)c2)cc1 (stereo not drawn)	none (no result: TDP1 cell noCPT, TDP1 cell CPT, HT1080-NT tox, HT1080 IDH1KD tx, IL-1B inflam inh)
C[C@@H]1[C@H](O)[C@@H](C)/C=C/C=C/CC/C=C/C=C/C=C/C=C/[C@H](O[C@H]2O[C@@H](C)[C@H](O)[C@@H](N)[C@H]2O)CC2O[C@](O)(C[C@@H](O)[C@H](O)CC[C@@H](O)C[C@@H](O)C[C@@H](O)CC(=O)O[C@H]1C)C[C@H](O)[C@H]2C(=O)O	none (no result: HT1080-NT tox, ALOX12 inh, HT1080 IDH1KD tx, IL-1B inflam inh)
